Measured values: the supplement of paper PMC8387472

Key:
Experiment in all cases: fraction of 1-bp insertions among edited reads; higher = more 1-bp insertion outcomes
Conditions in all cases: mESC; 2uM; 72 h treatment, harvest day 5
[1] = compound: Nc1ncnc2c1c(-c1cnc3[nH]ccc3c1)nn2C1CCCC1
Kenpaullone = compound: O=C1Cc2c([nH]c3ccc(Br)cc23)-c2ccccc2N1 [Kenpaullone]
Genistein = compound: O=c1c(-c2ccc(O)cc2)coc2cc(O)cc(O)c12 [Genistein]
[2] = compound: O=c1cc(N2CCOCC2)oc2c(-c3ccc4c(c3)OCCO4)csc12
Mercaptopurine (6-MP) = compound: S=c1[nH]cnc2nc[nH]c12 [Mercaptopurine (6-MP)]
[3] = compound: S=c1nc[nH]c2nc[nH]c12 [6-Mercaptopurine (6-MP) Monohydrate]
Pemetrexed = compound: Nc1nc2[nH]cc(CCc3ccc(C(=O)N[C@@H](CCC(=O)O)C(=O)O)cc3)c2c(=O)[nH]1 [Pemetrexed]
[4] = compound: O=C(c1cccc(Cl)c1F)N1CCN(Cc2cccc(Nc3nccs3)n2)CC1

| Target | fraction of 1-bp insertions among edited reads [1] | fraction of 1-bp insertions among edited reads (Kenpaullone) | fraction of 1-bp insertions among edited reads (Genistein) | fraction of 1-bp insertions among edited reads [2] | fraction of 1-bp insertions among edited reads (Mercaptopurine (6-MP)) | fraction of 1-bp insertions among edited reads [3] | fraction of 1-bp insertions among edited reads (Pemetrexed) | fraction of 1-bp insertions among edited reads [4] |
| --- | --- | --- | --- | --- | --- | --- | --- | --- |
| 27.0 CCAGAATTAGAACATATCATCTGGACCCTTTTCCATCTGGACCCTTTTCCAGCACACCCTG | 0.169 | 0.146 | 0.183 | 0.158 | 0.141 | 0.187 |  |  |
| 4.0 (DMSO control at this site: 1-bp insertion 0.146, MH deletion 0.523, edited 0.125) ACGCCTTAGTGCACGAGTGACGGGATAATGTGGTCTCAGGTAATTGATAGGCTTCCAACTT | 0.237 | 0.171 | 0.126 | 0.137 | 0.161 | 0.153 | 0.121 | 0.18 |
| 40.0 (DMSO control at this site: 1-bp insertion 0.072, MH deletion 0.192, edited 0.189) GCGAATCAACTGTTCAACAACAGCAGCAGCCACCTGGAGGACTACAGTGGCCTGTCCGTGT | 0.107 | 0.0742 | 0.0673 | 0.0807 | 0.0821 | 0.084 | 0.0582 | 0.0793 |
| 32.0 (DMSO control at this site: 1-bp insertion 0.03, MH deletion 0.85, edited 0.898) AGAAGTCCAGGATCAGGGGGACTGGGGTCGGGAGGGTGGGGCAGGAAGGAAGCCAGAATCA | 0.0205 | 0.0214 | 0.0197 | 0.0144 | 0.0169 | 0.0198 | 0.0205 | 0.0247 |
| 18.0 (DMSO control at this site: 1-bp insertion 0.114, MH deletion 0.789, edited 0.094) GCGCAAGTGCATAAGTTTTTCTTAAGGCGTGCCTTTAAGGCGTGCCTTTGTCGGTCCTGGA | 0.12 | 0.134 | 0.0973 | 0.0588 | 0.137 | 0.13 | 0.0804 | 0.114 |
| 5.0 (DMSO control at this site: 1-bp insertion 0.214, MH deletion 0.567, edited 0.105) CGCTGACCCGAGACCTACGCGAACCGAAATCGGCGACCGGTGCGCAAGCAGGGCTGGCGTC | 0.293 | 0.277 | 0.203 | 0.187 | 0.27 | 0.272 | 0.184 | 0.277 |
| 23.0 AGAACAAAGCGCTCATATAACGATATGGGGGGTTATGGGGGGTTGAATTGCTTCAGCACGA |  |  |  |  |  |  |  | 0.008 |
| 16.0 (DMSO control at this site: 1-bp insertion 0.172, MH deletion 0.29, edited 0.05) CGGACTGCACACATGGGTAGGATCGTGCACGCGAGGTAGGATCGTGCACGCGAAGTTATTC | 0.218 | 0.198 | 0.144 | 0.19 | 0.165 | 0.166 | 0.149 | 0.178 |
| 41.0 (DMSO control at this site: 1-bp insertion 0.022, MH deletion 0.754, edited 0.115) AAAGAGACAGCAGGTATGAATCCATCTTCCTGACCCTTGGGACCAGCCGGGGCAGTGAAGC | 0.0155 | 0.0338 | 0.0158 | 0.0195 | 0.0292 | 0.0487 | 0.0232 | 0.0392 |
| 20.0 (DMSO control at this site: 1-bp insertion 0.349, MH deletion 0.138, edited 0.084) TACAGGTGTAGACTGGTTACGTGGCTGCGGAATTGACTGGTTACGTGGCTGCGGAATTTTG | 0.456 | 0.429 | 0.278 | 0.203 | 0.376 | 0.22 | 0.22 | 0.453 |
| 15.0 GCGCCTCCAATGACCCAGTGGGATCCTACTCCATAATGGGATCCTGGGGATTCCTCGCTCC |  |  | 0.0821 |  |  | 0.0929 |  |  |
| 28.0 (DMSO control at this site: 1-bp insertion 0.035, MH deletion 0.77, edited 0.142) TGGTTCTTCCTTTGTAGAGAGTGTTCATCTGGGAATCTGGGACTTGGATGAGACAATCATT | 0.0494 | 0.0461 | 0.032 | 0.0316 | 0.0428 | 0.0506 | 0.0369 | 0.0462 |
| 42.0 (DMSO control at this site: 1-bp insertion 0.145, MH deletion 0.655, edited 0.132) GGGCTAAACCTATGAGCACAGTAGAACTAAGGGTGGGTGGTGTAGCTAAAGAACTTGACCA | 0.246 | 0.21 | 0.144 | 0.141 | 0.181 | 0.198 | 0.118 | 0.201 |
| 45.0 (DMSO control at this site: 1-bp insertion 0.017, MH deletion 0.666, edited 0.101) TTACACAGCATGAACTGCTAGGTGATGATGTCAGATTCGGTTTTACTAACTTCTCCAAAAA | 0.0301 | 0.0351 | 0.0293 | 0.0264 | 0.0287 | 0.0267 | 0.0325 | 0.0412 |
| 43.0 (DMSO control at this site: 1-bp insertion 0.134, MH deletion 0.714, edited 0.104) AGTTTAACTTACTCCGGCCAAAAAAGAACTGCACCTCTGGAGCGGGTTAGTGGTGGTGGTA | 0.0907 | 0.058 | 0.0866 | 0.0822 | 0.0946 | 0.122 | 0.101 | 0.0417 |
| 35.0 (DMSO control at this site: 1-bp insertion 0.01, MH deletion 0.72, edited 0.098) CCACTTTTAGAGAGGGTGAAAATCATCAGTTATCATCAGGGCAACAAATTGCTTTCTCCTA | 0.0183 | 0.0204 | 0.00956 | 0.0278 | 0.0333 | 0.0402 | 0.0156 | 0.0381 |
| 38.0 (DMSO control at this site: 1-bp insertion 0.063, MH deletion 0.487, edited 0.17) GGGCTGGGTGCTAAAATGAGGAGCTCCAAGAAGACTGAGGTGAACCTGGAGGCCCCTGAGC | 0.104 | 0.102 | 0.0646 | 0.0742 | 0.0697 | 0.0502 | 0.0448 | 0.0891 |
| 31.0 (DMSO control at this site: 1-bp insertion 0.315, MH deletion 0.329, edited 0.026) ACCTCCACAGGCTGGGTGGCCCGGAGGCTGGGCGGCCCGGAGGCTGGGCTGGGCGAGTATC |  | 0.173 | 0.102 | 0.138 | 0.178 | 0.208 | 0.0954 | 0.127 |
| 33.0 (DMSO control at this site: 1-bp insertion 0.008, MH deletion 0.771, edited 0.112) CATTAAGAGCAGCTGCCGGCCCCCAAGTGGACAGAGCTGGCCCTGCTGATTCAACAGTGCA | 0.0263 | 0.0243 | 0.0314 | 0.0159 | 0.0358 | 0.0255 | 0.0161 | 0.0349 |
